“And” between values parts separate entries of the source, which are not always exact repeats. Equal values may be shown once. Results filed as inconclusive are left out. A structure can be active in one record and inactive in another. The source made the active and inactive calls. How the source made its calls, unless noted: active means hit-call score of the fitted dose curve at least 0.9, where 1 is the maximum; inactive means score below 0.9.
Key:
[1] = read-out: Monocyte Chemoattractant Protein-1 (MCP1), CCL2 (gene 6347); assay: BSK_SAg_MCP1: BioMAP Diversity Plus: SAg Assay for Monocyte Chemoattractant Protein-1 (MCP1) Biomarker Activity (AID 2283090); details: primary human HUVEC with PBMC; actives raise or lower the signal
Method in brief: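 Values derive from bidirectional fitting of ELISA-measured MCP1 against DMSO controls. Readings were taken 24 h after dosing human vascular endothelial cells co-cultured with peripheral blood mononuclear cells under superantigen stimulation.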

[2] = read-out: E-selectin (Homo sapiens) (UniProt P16581); assay: BSK_SAg_Eselectin: BioMAP Diversity Plus: SAg Assay for Eselectin Biomarker Activity (AID 2283091); details: primary human HUVEC with PBMC; actives raise or lower the signal
Method in brief: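 HUVEC co-cultured with PBMC, compound dosed then read at 24 h; E-selectin measured by ELISA. Activity fitted bidirectionally against DMSO as negative control and baseline.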

[3] = read-out: Monokine induced gamma interferon (MIG), CXCL9 (gene 4283); assay: BSK_SAg_MIG: BioMAP Diversity Plus: SAg Assay for Monokine induced gamma interferon (MIG) Biomarker Activity (AID 2283092); details: primary human HUVEC with PBMC; actives raise or lower the signal
Method in brief: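 ELISA readout of MIG/CXCL9; primary human umbilical vein endothelial cells co-cultured with peripheral blood mononuclear cells; 24 h post-dose; gain/loss fit vs DMSO baseline.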

[4] = BSK_SAg_PBMCCytotoxicity: PBMC Cytotoxicity Assessment in the BioMAP Diversity Plus: SAg Assay (AID 2283093); details: primary human HUVEC with PBMC;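 further: PBMC viability measured as Alamar Blue reduction fluorescence at 546/580 nm; fitted both ways against DMSO so a hit may be loss or gain of signal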;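 on AC50: PBMC superantigen activated with SEB plus TSST-1 one hour after compound addition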
Method in brief: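 Alamar Blue reduction (6 h, 546/580 nm) reports PBMC cytotoxicity after 90 h superantigen activation (SEB, TSST-1; 20 ng/mL final each) with 1 h compound pre-treatment. Gain or loss of signal fitted versus DMSO.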

[5] = read-out: Interleukin-8 (IL8), CXCL8 (gene 3576); assay: BSK_SAg_IL8: BioMAP Diversity Plus: SAg Assay for Interleukin-8 (IL8) Biomarker Activity (AID 2283094); details: primary human HUVEC with PBMC; actives raise or lower the signal
Method in brief: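 Chemicals were dosed onto a human endothelial–PBMC co-culture, and IL-8 was quantified by ELISA after 24 h. Both increases and decreases were fitted relative to DMSO.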

[6] = BSK_SAg_Proliferation: Cell Proliferation Assessment in the BioMAP Diversity Plus: SAg Assay (AID 2283095); details: primary human HUVEC with PBMC;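 further: relative cell number as total protein by SRB absorbance in sub-confluent culture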
Method in brief: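 Absorbance of sulforhodamine B at 560 nm reports total protein in a human vascular endothelial/PBMC co-culture after 96 h chemical exposure. Gain or loss of signal is fitted in both directions against DMSO.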

[7] = BSK_SAg_SRB: Viability Assessment in the BioMAP Diversity Plus: SAg Assay (AID 2283096); details: primary human HUVEC with PBMC;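 further: cells read one day after compound addition; hits may be either gain or loss of signal compared with DMSO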
Method in brief: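 This overt-cytotoxicity endpoint quantifies protein in human endothelial/PBMC co-cultures at 24 h using SRB absorbance (560 nm) after trichloroacetic acid fixation. Values reflect signal change from the DMSO negative control, fitted bidirectionally.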

[8] = target: human CYP19A1, CYP19A1 (gene 1588) (UniProt P11511); assay: NVS_ADME_hCYP19A1: NovaScreen (NVS) CYP450-related Enzyme Activity (ADME) Assay for human CYP19A1 (AID 2283098; active means hit-call score of the fitted dose curve at least 0.9, where 1 is the maximum;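 on AC50: potency for inhibitors seen as loss of fluorescent enzyme signal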)
human CYP19A1, CYP19A1 (gene 1588), sequence (P11511 whole entry, looked up): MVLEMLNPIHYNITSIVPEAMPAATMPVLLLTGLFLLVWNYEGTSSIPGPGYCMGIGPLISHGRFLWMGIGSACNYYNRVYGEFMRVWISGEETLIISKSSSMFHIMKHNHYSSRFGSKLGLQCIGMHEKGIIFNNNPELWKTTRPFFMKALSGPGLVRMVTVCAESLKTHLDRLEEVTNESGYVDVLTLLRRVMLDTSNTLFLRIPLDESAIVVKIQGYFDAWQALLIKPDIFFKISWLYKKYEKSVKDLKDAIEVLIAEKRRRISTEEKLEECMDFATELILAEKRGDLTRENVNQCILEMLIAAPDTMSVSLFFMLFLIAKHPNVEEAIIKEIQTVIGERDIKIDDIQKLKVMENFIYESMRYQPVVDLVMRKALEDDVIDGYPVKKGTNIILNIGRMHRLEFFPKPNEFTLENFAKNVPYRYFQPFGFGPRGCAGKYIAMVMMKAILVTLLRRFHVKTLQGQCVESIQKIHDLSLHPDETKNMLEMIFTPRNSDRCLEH
Method in brief: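 Compounds were first screened at 10 uM in duplicate against purified enzyme, with a fluorogenic substrate and fluorescence intensity detection after 0.5 h. Inhibition appears as reduced signal against acetonitrile control.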

[9] = target: Cytochrome P450 2C19 (Homo sapiens) (UniProt P33261); assay: NVS_ADME_hCYP2C19: NovaScreen (NVS) CYP450-related Enzyme Activity (ADME) Assay for human CYP2C19 (AID 2283113; active means hit-call score of the fitted dose curve at least 0.9, where 1 is the maximum;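 on AC50: potency for inhibition seen as loss of fluorescent signal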)
Method in brief: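 Cell-free assay of recombinant human CYP2C19 expressed in insect cells, with a fluorogenic substrate; fluorescence intensity read 1 hour after dosing. Loss of signal relative to acetonitrile negative control indicates inhibition. Primary screen at 10 uM in duplicate, then concentration series.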

[10] = target: human CYP2A6, CYP2A6 (gene 1548) (UniProt P11509); assay: NVS_ADME_hCYP2A6: NovaScreen (NVS) CYP450-related Enzyme Activity (ADME) Assay for human CYP2A6 (AID 2283099; active means hit-call score of the fitted dose curve at least 0.9, where 1 is the maximum)
human CYP2A6, CYP2A6 (gene 1548), sequence (P11509 whole entry, looked up): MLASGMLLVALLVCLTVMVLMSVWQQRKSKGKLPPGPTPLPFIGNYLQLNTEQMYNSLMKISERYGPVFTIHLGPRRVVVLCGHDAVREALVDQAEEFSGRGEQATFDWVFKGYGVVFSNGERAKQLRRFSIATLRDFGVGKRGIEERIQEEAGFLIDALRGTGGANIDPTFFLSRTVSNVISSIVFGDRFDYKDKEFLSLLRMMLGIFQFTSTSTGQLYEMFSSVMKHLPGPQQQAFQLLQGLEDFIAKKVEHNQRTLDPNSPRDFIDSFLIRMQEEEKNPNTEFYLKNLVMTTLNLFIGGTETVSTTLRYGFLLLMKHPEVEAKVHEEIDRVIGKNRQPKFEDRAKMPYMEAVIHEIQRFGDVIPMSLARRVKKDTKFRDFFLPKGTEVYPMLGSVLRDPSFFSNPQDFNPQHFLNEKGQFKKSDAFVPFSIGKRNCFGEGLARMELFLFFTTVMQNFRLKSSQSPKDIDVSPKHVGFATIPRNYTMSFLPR
Method in brief: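 Cell-free fluorescence readout of recombinant human CYP2A6 expressed in insect cells, read 0.5 h after dosing; loss of signal versus acetonitrile negative control. Primary screen in duplicate at 10 uM; actives re-run in concentration-response up to 20 uM.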

Measured: AC50

E-selectin (Homo sapiens), sequence (P16581 whole entry, looked up): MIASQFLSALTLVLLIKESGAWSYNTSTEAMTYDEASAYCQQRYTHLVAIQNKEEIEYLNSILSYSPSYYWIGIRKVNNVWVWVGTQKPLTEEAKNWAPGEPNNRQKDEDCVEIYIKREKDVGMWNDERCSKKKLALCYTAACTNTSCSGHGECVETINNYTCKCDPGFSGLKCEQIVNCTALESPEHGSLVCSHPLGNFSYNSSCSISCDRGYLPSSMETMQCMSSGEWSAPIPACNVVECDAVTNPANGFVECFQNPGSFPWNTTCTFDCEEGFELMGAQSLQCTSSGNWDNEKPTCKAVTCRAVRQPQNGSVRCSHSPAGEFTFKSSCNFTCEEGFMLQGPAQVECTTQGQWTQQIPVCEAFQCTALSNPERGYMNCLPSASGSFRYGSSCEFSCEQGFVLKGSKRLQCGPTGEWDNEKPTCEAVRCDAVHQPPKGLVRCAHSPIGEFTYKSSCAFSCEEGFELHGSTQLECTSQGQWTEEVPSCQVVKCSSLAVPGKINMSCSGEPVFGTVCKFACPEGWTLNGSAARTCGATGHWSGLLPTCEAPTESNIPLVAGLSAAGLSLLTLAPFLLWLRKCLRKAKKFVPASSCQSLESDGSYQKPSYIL

O=[N+]([O-])c1ccc(Cl)c(Cl)c1
not listed: [8] | [9] | [10]
inactive: all other assays above

O=C(O)C=CC(F)(C(F)(F)F)C(F)(F)F
not listed: [8] | [9] | [10]
inactive: all other assays above

ClC(Cl)(Cl)c1ccccc1
not listed: [8] | [9] | [10]
inactive: all other assays above

CC(C)(C)c1ccccc1OP(=O)(Oc1ccccc1)Oc1ccccc1
active: [1] 27.7 µM | [2] 20 µM | [3] 34.6 µM | [4] 33.2 µM | [5] 20 µM | [6] 10.8 µM | [7] 30.7 µM

c1cc2c3c(cccc3c1)CC2
not listed: [8] | [9] | [10]
inactive: all other assays above

CC(O)C(F)(F)C(F)(F)F (stereo not given)
not listed: [8] | [9] | [10]
inactive: all other assays above

COCCOCCO
not listed: [8] | [9] | [10]
inactive: all other assays above

CC(C)(C)OOC(C)(C)C
not listed: [8] | [9] | [10]
inactive: all other assays above

CCN(CC)c1ccccc1
not listed: [8] | [9] | [10]
inactive: all other assays above

NC(=O)C(F)(F)C(F)(F)F
not listed: [8] | [9] | [10]
inactive: all other assays above

CCOP(=S)(OCC)SCSc1ccc(Cl)cc1
inactive: [3] | [7]
active: [1] 20 µM | [2] 20 µM | [4] 13 µM | [5] 20 µM | [6] 14.2 µM

COC(=O)C(F)(F)C(F)(F)OC(F)(C(F)(F)F)C(F)(F)OC(F)=C(F)F (stereo not given)
not listed: [8] | [9] | [10]
inactive: all other assays above

CC(Cl)CN(C)C (stereo not given)
active: [1] 0.0162 µM | [2] 20 µM | [6] 20 µM
inactive: [3] | [4] | [5] | [7]

CCCN(CCC)c1c([N+](=O)[O-])cc(C(C)C)cc1[N+](=O)[O-]
inactive: [3]
active: [1] 37.1 µM | [2] 30.3 µM | [4] 13.9 µM | [5] 32.4 µM | [6] 14.7 µM | [7] 29.5 µM

CCCCC(CC)COC(=O)c1c(Br)c(Br)c(Br)c(Br)c1C(=O)OCC(CC)CCCC (stereo not given)
not listed: [8] | [9] | [10]
inactive: all other assays above

O=C(O)C(F)(F)OC(F)(F)C(F)(F)OC(F)(F)C(=O)O
not listed: [8] | [9] | [10]
inactive: all other assays above

OCC(F)(F)OC(F)(F)C(F)(F)OC(F)(F)CO
not listed: [8] | [9] | [10]
inactive: all other assays above

O=C(O)C(F)(OC(F)(F)C(F)(F)C(F)(F)F)C(F)(F)F (stereo not given)
active: [5] 9.29 µM
inactive: [1] | [2] | [3] | [4] | [5] | [6] | [7]

O=c1ssc(Cl)c1Cl
active: [1] 5.35 µM | [2] 4.28 µM | [3] 9 µM | [4] 4.21 µM | [5] 8.19 µM | [6] 1.94 µM | [7] 6.23 µM

N#Cc1cc([N+](=O)[O-])ccc1N
not listed: [8] | [9] | [10]
inactive: all other assays above

ClC(Cl)=C(c1ccc(Cl)cc1)c1ccccc1Cl
active: [1] 25.9 µM | [2] 20 µM | [3] 20 µM | [4] 10.9 µM | [5] 20 µM | [6] 6.98 µM | [7] 30.3 µM

OCC(F)(F)OC(F)(F)C(F)(F)OC(F)(F)C(F)(F)OC(F)(F)CO
inactive: [1] | [3] | [4] | [5] | [6] | [7]
active: [1] 10.3 µM | [2] 38.3 µM and 42.9 µM | [5] 17.9 µM

CCOP(=S)(OCC)SCS(=O)(=O)CC
not listed: [8] | [9] | [10]
inactive: all other assays above

Nc1cc2c3c(c1)C(c1ccccc1)=N[C@@H](NC(=O)c1cccnc1)C(=O)N3CC2
active: [2] 1.12 µM
not listed: [8] | [9] | [10]
inactive: all other assays above

C=CC(=O)OCC(F)(F)C(F)F
active: [1] 34.3 µM and 20.4 µM | [2] 30.4 µM and 17.6 µM | [3] 53.5 µM and 45.4 µM | [4] 15.1 µM | [5] 20.7 µM and 9.88 µM | [6] 13.4 µM and 6.25 µM
inactive: [4] | [7]

CCOS(=O)(=O)OCC
not listed: [8] | [9] | [10]
inactive: all other assays above

O=C(O)C(F)(F)OC(F)(F)C(F)(F)OC(F)(F)F
not listed: [8] | [9] | [10]
inactive: all other assays above

FC(F)(F)C(F)(C(F)(F)F)C(F)(F)C(F)(F)CC1CO1 (stereo not given)
not listed: [8] | [9] | [10]
inactive: all other assays above

[N-]=[N+]=[N-]
not listed: [8] | [9] | [10]
inactive: all other assays above

Cc1cccc(N)c1
not listed: [8] | [9] | [10]
inactive: all other assays above

c1ccc(OP(Oc2ccccc2)Oc2ccccc2)cc1
not listed: [8] | [9] | [10]
inactive: all other assays above

COP(=O)(CCC(=O)NCO)OC
not listed: [8] | [9] | [10]
inactive: all other assays above

ClC(Cl)c1ccccc1
not listed: [8] | [9] | [10]
inactive: all other assays above

CCCCCCCc1ccc(O)cc1
inactive: [8] | [9]
active: [1] 36 µM | [2] 31.6 µM | [3] 37.2 µM | [4] 27.5 µM | [5] 33.1 µM | [6] 18.8 µM | [7] 37.1 µM | [8] 5.15 µM

Cc1ccc([N+](=O)[O-])cc1C
active: [9] 2.77 µM
not listed: [10]
inactive: all other assays above

Nc1ccc(Cl)cc1
not listed: [8] | [9] | [10]
inactive: all other assays above

CCCCc1ccccc1
not listed: [8] | [9] | [10]
inactive: all other assays above

CN(C)C(=O)Cl
not listed: [8] | [9]
inactive: all other assays above

CCCCN(CCCC)N=O
not listed: [8] | [9] | [10]
inactive: all other assays above

COP(=O)(O)OC
active: [2] 0.0643 µM
not listed: [8] | [9] | [10]
inactive: all other assays above

N#Cc1c(-c2ccc(Cl)cc2)[nH]c(C(F)(F)F)c1Br
active: [1] 1.53 µM | [2] 0.267 µM | [3] 2.85 µM | [4] 5.4 µM | [5] 0.178 µM | [6] 1.86 µM | [7] 4.34 µM

O=C(O)C1C(C(=O)O)C2(Cl)C(Cl)=C(Cl)C1(Cl)C2(Cl)Cl (stereo not given)
not listed: [8] | [9]
inactive: all other assays above

Nc1ccc([N+](=O)[O-])cc1Cl
not listed: [8] | [9] | [10]
inactive: all other assays above

O=C(O)C(F)(F)C(F)(F)C(=O)O
not listed: [8] | [9] | [10]
inactive: all other assays above

CCOP(=S)(S)OCC
not listed: [8] | [9] | [10]
inactive: all other assays above

CCOP(=S)(NC(C)C)Oc1ccccc1C(=O)OC(C)C (stereo not given)
not listed: [8] | [9] | [10]
inactive: all other assays above

CCCCC(CC)COP(=O)(Oc1ccccc1)Oc1ccccc1 (stereo not given)
active: [2] 20 µM | [4] 20 µM | [5] 7.9 µM | [6] 20 µM
inactive: [1] | [3] | [7]

CCOc1ccc(C(C)(C)COCc2cccc(Oc3ccccc3)c2)cc1
active: [6] 20 µM
not listed: [9] | [10]
inactive: all other assays above

CC(Cl)(Cl)C(=O)O
not listed: [8] | [9] | [10]
inactive: all other assays above

O=S(=O)(F)C(F)(F)C(F)(F)C(F)(F)C(F)(F)C(F)(F)C(F)(F)C(F)(F)C(F)(F)F
not listed: [8] | [9] | [10]
inactive: all other assays above

Cc1ccc(N)cc1N
not listed: [8] | [9]
inactive: all other assays above

— PubChem BioAssay (EPA / NIEHS)
